Assay type in all cases: functional
For assay [1], the system named is Plasmodium falciparum. The assay is described as follows: GSK_TCMDC: Inhibition of Plasmodium falciparum 3D7 in whole red blood cells, using parasite LDH activity as an index of growth. Test compounds present at 2uM.
Assay [2] concerns Plasmodium falciparum. Description: GSK_TCMDC: Inhibition of Plasmodium falciparum Dd2 in whole red blood cells, using parasite LDH activity as an index of growth. Test compounds present at 2uM.
For assay [3], the system named is HepG2. Description: GSK_TCMDC: Percent inhibition of human HepG2 cell line. Test compounds present at 10uM.

The record followed here is ChEMBL document CHEMBL1157539, “Thousands of chemical starting points for antimalarial lead identification” (Nature, 2010).

On to `O=C(O)C(F)(F)F.O=S(=O)(NCCN1CCCC1)c1ccc(-c2ccc(CNCc3ccsc3)cc2)cc1F`, for which the Inhibition (commonly the relative decrease from the control value, in per cent) in assay [1] was determined as 96%; in assay [2], 40%; in assay [3], 27%.
In the case of `COC(=O)c1cccc(CNCc2cccc(-c3csc(-c4nc5ccccc5[nH]4)c3)c2)c1.O=C(O)C(F)(F)F`, the Inhibition in assay [1] amounted to 100%; in assay [2], 44%; in assay [3] it was 0%.
Take `CCN1CCC(N(CCCCCCCCc2ccc(C(F)(F)F)cc2)C(=O)Cn2c(CCc3cccc(F)c3F)cc(=O)c3ccccc32)CC1.O=C(O)C(O)C(O)C(=O)O`: the Inhibition in assay [1] is recorded as 88%; in assay [2], 65%; in assay [3] it was 89%.
The matching figures for `O=C(Nc1ccc(OC2CCN(Cc3ccc(F)cc3)C2)cc1)c1ccco1.O=C(O)C(F)(F)F` (stereo not given): 88%, 69% and 0%.
`O=C(Cc1c[nH]cn1)Nc1cccc(-c2cccc(-c3nc4cc(C(F)(F)F)ccc4[nH]3)c2)c1`: the Inhibition is on record as 100% in assay [1], 100% in assay [2] and 35% in assay [3].
With `CN1CCCN(Cc2cccc(-c3cccc(NC(=O)c4cccc(Cl)c4)c3)c2)CC1.O=C(O)C(F)(F)F`, the Inhibition is listed as 96% in assay [1], 20% in assay [2] and 17% in assay [3].
The matching figures for `CC1CCN(CC[C@H]2CCCN2S(=O)(=O)c2cccc(NC(=O)c3ccc(-c4ccccc4)cc3)c2)CC1`: 87%, 36% and 38%.
The matching figures for `CC(CN(C)C)C(=O)Nc1ccc(-c2ccc(-c3nc4ccccc4[nH]3)cc2)cc1` (stereo not given): 99%, 83% and 2%.
The matching figures for `O=C(c1cc(-c2ccccc2)n[nH]1)N1CCN(S(=O)(=O)c2ccc(Cl)s2)CC1`: 88%, 81% and 9%.
For the molecule `CCN(CC)CCN(Cc1ccc(-c2ccc(C(F)(F)F)cc2)cc1)C(=O)Cn1c(CCc2cc(F)c(F)cc2F)nc(=O)c2ccccc21.O=C(O)C(O)C(O)C(=O)O`, the Inhibition in assay [1] was 99%; in assay [2], 50%; in assay [3], 39%.
The matching figures for `O=C(/C=C/c1ccsc1)N1CCC(CCN2CCC(c3c[nH]c4ccccc34)CC2)CC1`: 88%, 24% and 37%.
The matching figures for `Cn1c(Nc2nnc(C3CC3)s2)nc2cc(Nc3ccnc(Nc4cccc(CS(C)(=O)=O)c4)n3)ccc21`: 97%, 83% and 0%.
Regarding `N=c1ccn(CC(=NO)c2ccc(Cl)c(Cl)c2)cc1`, the Inhibition in assay [1] amounted to 87%; in assay [2] it was 81%; in assay [3], 23%.
The matching figures for `Nc1cccc(CNCc2ccc(-c3ccc(-c4nc5cc(C(F)(F)F)ccc5[nH]4)s3)cc2)c1.O=C(O)C(F)(F)F`: 100%, 98% and 28%.
The matching figures for `CN1CCC[C@H]1COc1ccc(CN2CC[C@H](NC(=O)c3ccc(Cl)c(Cl)c3)C2)cc1Cl.O=C(O)C(F)(F)F`: 97%, 44% and 53%.
The matching figures for `Cc1cc(=NN=Cc2ccc(F)cc2)c2cc(F)ccc2[nH]1`: 100%, 61% and 6%.
As to `Cc1cc(N2CCOCC2)nc(Nc2ccc(NC(=O)c3cccc4ccccc34)cc2)n1`, the Inhibition was 95% in assay [1], 11% in assay [2] and 44% in assay [3].
The matching figures for `Cc1ccc(N)cc1-c1nc(NC2CC(C)(C)NC(C)(C)C2)nc2c1ccc(=O)n2-c1c(F)cccc1F`: 98%, 1% and 0%.
For `CN(C)c1nc(NN=Cc2cc(Cl)ccc2O)nc(Nc2ccc(F)cc2)n1`, the Inhibition in assay [1] is on record as 94%; in assay [2] it was 46%; in assay [3], 32%.
The matching figures for `S=c1nc(-c2ccccc2)n2ccsc2n1`: 95%, 0% and 3%.
Regarding `O=C(O)C(F)(F)F.Oc1ccc(CCNc2nc(NCc3cccc(-c4cc(C(F)(F)F)ccc4Cl)c3)nc(N3CCNCC3)n2)cc1`, the Inhibition in assay [1] is on record as 90%; in assay [2], 8%; in assay [3], 33%.
The matching figures for `O=C(NCc1cccc(C(F)(F)F)c1)c1ccc(-c2nc3cc(F)c(F)cc3[nH]2)cc1`: 97%, 7% and 0%.
The matching figures for `CNC(=O)Cc1ccc(C(=O)Nc2cccc(-c3cccc(-c4nc5cc(C(F)(F)F)ccc5[nH]4)c3)c2)cc1`: 95%, 37% and 40%.
The matching figures for `COc1ccc(CC(=O)Nc2ccc(Nc3nc(C)cc(N(C)C)n3)cc2)cc1`: 97%, 31% and 17%.
As for `Cc1cccc2nc(-c3cccc(-c4ccc(NC(=O)CN5CCN(C)CC5)cc4)c3)[nH]c12`, the Inhibition in assay [1] came to 100%; in assay [2], 99%; in assay [3], 45%.
The matching figures for `CS(=O)(=O)Nc1cccc(-c2cnc3[nH]cc(-c4ccc(C(=O)O)c(F)c4)c3c2)c1`: 99%, 76% and 27%.
The matching figures for `O=C(Nc1ccc(N2CCN(C(=O)/C=C/c3ccccc3)CC2)c(Cl)c1)c1ccc([N+](=O)[O-])o1`: 97%, 90% and 98%.
The matching figures for `CCCCNCc1ccc(-c2nc(CN(CCCn3ccnc3)C(=O)C3COc4ccccc4O3)cs2)cc1.O=C(O)C(F)(F)F` (stereo not given): 93%, 8% and 6%.
Turning to `CSc1cccc(Nc2nc3ccc(S(=O)(=O)NCC(C)C)cc3n2C(C)C(C)C)c1` (stereo not given), the figures for the Inhibition in assay [1], in assay [2] and in assay [3] were 93%, 91% and 3%, respectively.
Turning to `Cc1cccc2nc(-c3cccc(-c4ccc(NC(=O)CCc5c[nH]cn5)cc4)c3)[nH]c12`, the values for the Inhibition in assay [1], in assay [2] and in assay [3] were 100%, 92% and 3%, respectively.
The matching figures for `C#CCOc1ccccc1CN1CCC(N2CCc3cc(NC(=O)c4cc(C)on4)ccc32)C1` (stereo not given): 95%, 94% and 16%.
With `CCOc1cc(C(=O)NC2CCN(Cc3ccccc3)CC2)ccc1-c1nc2cc(Cl)c(Cl)cc2[nH]1`, the Inhibition in assay [1] amounted to 100%; in assay [2] it was 99%; in assay [3], 24%.
The matching figures for `COc1ccc2nc(SC(C)C(=O)c3c[nH]c4ccccc34)[nH]c2c1` (stereo not given): 100%, 98% and 0%.
The matching figures for `COc1ccc(-n2nc(C)c3c2NC(=O)CC3c2ccccc2OCc2ccccc2F)cc1` (stereo not given): 93%, 70% and 38%.
The matching figures for `CN1CCC(N2CCN(Cc3ccc(-c4cccc(-c5nc6cc(F)ccc6[nH]5)c4)cc3)CC2)CC1.O=C(O)C(F)(F)F`: 100%, 99% and 67%.
Consider `COC(=O)c1ccc2nc(-c3ccc(/C=C/C(=O)NCc4ccc(Cl)c(Cl)c4)cc3)[nH]c2c1`, for which the Inhibition turned out to be 81% in assay [1], 3% in assay [2] and 13% in assay [3].
The matching figures for `COc1ccc(Nc2nccc(N3CCC(NC(=O)c4cccc(C#N)c4)C3)n2)cc1` (stereo not given): 92%, 93% and 6%.
The matching figures for `N#Cc1ccc(-c2ccc(C(=O)NCCCCN3CCC(c4ccncc4)CC3)cc2)cc1`: 94%, 16% and 34%.
The matching figures for `Cl.O=C(NC1CCC(CCN2Cc3cccc(C(F)(F)F)c3C2)CC1)c1cccc(-c2cccnc2)c1` (stereo not given): 100%, 67% and 26%.
`COc1ccc2ccccc2c1CCCCN1CCN(CC(c2ccc(F)cc2)N2CCN(C(C)C)CC2)CC1.Cl` (stereo not given): the Inhibition in assay [1] came to 100%; in assay [2], 83%; in assay [3], 92%.
The matching figures for `COc1ccc(N2CCN(c3nc(N)c4cc(OC)c(OC)cc4n3)CC2C)cc1.Cl` (stereo not given): 95%, 0% and 8%.
In the case of `Clc1cc(Nc2ccnc3ccc(Br)cc23)ccc1Oc1ccc2ccccc2c1Cl`, the values for the Inhibition in assay [1], in assay [2] and in assay [3] were 100%, 93% and 5%, respectively.
The matching figures for `CCOc1cc(C)ccc1C1CCN(CCCCNC(=O)c2cccc(-c3ccc(C(F)(F)F)cc3)c2)CC1`: 99%, 55% and 39%.
With `COc1ccc(CNC(=O)c2cnc3cc(-c4c(C)noc4C)ccc3c2Nc2ccccc2C(C)(C)C)cc1.Cl`, the values for the Inhibition in assay [1], in assay [2] and in assay [3] were 99%, 69% and 9%, respectively.
The matching figures for `O=C(CCC1CCCC1)N(Cc1ccc(-c2ccc(CNCCc3ccccn3)cc2)cc1)CC1CCCCN1.O=C(O)C(F)(F)F` (stereo not given): 95%, 69% and 32%.
The matching figures for `Cc1ccc(NC(=O)Nc2ccc(Cl)cc2)cc1-c1cccc(C(=O)Nc2ccc(F)cc2)c1`: 96%, 52% and 8%.
With `CS(=O)(=O)Nc1ccc(-c2cnc3[nH]cc(-c4ccc(C(=O)O)cc4)c3c2)cc1`, the results for the Inhibition in assay [1], in assay [2] and in assay [3] were 95%, 45% and 0%, respectively.
The matching figures for `Br.Cc1ccnc(Nc2nc(-c3ccccn3)cs2)c1`: 100%, 87% and 45%.
The matching figures for `O=C(Nc1cccc(OC2CCN(Cc3ccccc3)CC2)c1)c1ccc([N+](=O)[O-])cc1.O=C(O)C(F)(F)F`: 100%, 2% and 6%.
The matching figures for `O=C(/C=C/c1ccc(Cl)c(Cl)c1)NCCCCCN1CCCN(C(=O)Nc2ccc(C(F)(F)F)cc2)CC1`: 100%, 7% and 31%.
On to `I.N=C(N)NCC=C(c1ccccc1)c1ccccc1`, for which the Inhibition was 94% in assay [1], 83% in assay [2] and 9% in assay [3].
The matching figures for `CN(C)c1ccnc2ccc(NC(=O)Nc3ccnc4ccccc34)cc12`: 100%, 99% and 15%.
The matching figures for `O=[N+]([O-])c1cc2c(cc1C=NNc1nc(=Nc3ccccc3)[nH]c(=Nc3ccccc3)[nH]1)OCO2`: 98%, 46% and 0%.
The matching figures for `Cc1cc(OCCCN2CCC(NS(=O)(=O)c3ccc(C(F)(F)F)cc3)CC2)c2ccccc2n1`: 95%, 24% and 12%.
Turning to `C=CCc1cc(Cc2cnc(N)nc2N)cc(CCC)c1OC`, the Inhibition in assay [1] was 83%; in assay [2], 1%; in assay [3] it was 3%.
The matching figures for `O=C(O)C(F)(F)F.Oc1ccc(-c2nc3c(N4CCN(Cc5ccccc5)CC4)cccc3n2C2CCNCC2)cc1`: 85%, 7% and 0%.
Turning to `Cc1cccc2nc(-c3ccc(-c4ccc(CNCc5ccc(S(C)(=O)=O)cc5)cc4)cc3)[nH]c12.O=C(O)C(F)(F)F`, the Inhibition is recorded as 93% in assay [1], 38% in assay [2] and 19% in assay [3].
The matching figures for `COc1ccc(NC(=O)Nc2ccc(Nc3nc(C)cc(N4CCCC4)n3)cc2)cc1`: 100%, 100% and 14%.
The matching figures for `COc1cc(C2NCC3(CCOCC3)c3cc4c(cc32)OCCO4)cc(OC)c1OC.Cl` (stereo not given): 95%, 2% and 24%.
The matching figures for `COc1cc(NCCCNCC2c3ccccc3Oc3ccccc32)nc2ccccc12.O=C(O)C(F)(F)F`: 99%, 66% and 99%.
